The values below come from PubChem BioAssay AID1159602 (The Scripps Research Institute Molecular Screening Center, 2016).

Molecules are shown by their SMILES. Out of some 22,000 compounds screened, about 220 (1%) were called active. Only a selection was taken, and actives are over-represented in it overall. Values without a mark were called inactive. No stated cut-off is given here; in the data, active means inhibition above about 35%; inactive means the rest.

For this assay, the target named is Mitogen-activated protein kinase kinase kinase 5 (Homo sapiens) (UniProt Q99683). Nature of the assay: ASK1 kinase inhibitors, primary screen, biochemical, AlphaScreen (AID 1159602).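 Further: 0% = median of compound wells and 100% = no enzyme.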 To be noted: AlphaScreen MKK6 phosphorylation by ASK1, luminescence; at 7.44 µM; hits give high values.
Sequence of Mitogen-activated protein kinase kinase kinase 5 (Homo sapiens) (Q99683 whole entry, looked up): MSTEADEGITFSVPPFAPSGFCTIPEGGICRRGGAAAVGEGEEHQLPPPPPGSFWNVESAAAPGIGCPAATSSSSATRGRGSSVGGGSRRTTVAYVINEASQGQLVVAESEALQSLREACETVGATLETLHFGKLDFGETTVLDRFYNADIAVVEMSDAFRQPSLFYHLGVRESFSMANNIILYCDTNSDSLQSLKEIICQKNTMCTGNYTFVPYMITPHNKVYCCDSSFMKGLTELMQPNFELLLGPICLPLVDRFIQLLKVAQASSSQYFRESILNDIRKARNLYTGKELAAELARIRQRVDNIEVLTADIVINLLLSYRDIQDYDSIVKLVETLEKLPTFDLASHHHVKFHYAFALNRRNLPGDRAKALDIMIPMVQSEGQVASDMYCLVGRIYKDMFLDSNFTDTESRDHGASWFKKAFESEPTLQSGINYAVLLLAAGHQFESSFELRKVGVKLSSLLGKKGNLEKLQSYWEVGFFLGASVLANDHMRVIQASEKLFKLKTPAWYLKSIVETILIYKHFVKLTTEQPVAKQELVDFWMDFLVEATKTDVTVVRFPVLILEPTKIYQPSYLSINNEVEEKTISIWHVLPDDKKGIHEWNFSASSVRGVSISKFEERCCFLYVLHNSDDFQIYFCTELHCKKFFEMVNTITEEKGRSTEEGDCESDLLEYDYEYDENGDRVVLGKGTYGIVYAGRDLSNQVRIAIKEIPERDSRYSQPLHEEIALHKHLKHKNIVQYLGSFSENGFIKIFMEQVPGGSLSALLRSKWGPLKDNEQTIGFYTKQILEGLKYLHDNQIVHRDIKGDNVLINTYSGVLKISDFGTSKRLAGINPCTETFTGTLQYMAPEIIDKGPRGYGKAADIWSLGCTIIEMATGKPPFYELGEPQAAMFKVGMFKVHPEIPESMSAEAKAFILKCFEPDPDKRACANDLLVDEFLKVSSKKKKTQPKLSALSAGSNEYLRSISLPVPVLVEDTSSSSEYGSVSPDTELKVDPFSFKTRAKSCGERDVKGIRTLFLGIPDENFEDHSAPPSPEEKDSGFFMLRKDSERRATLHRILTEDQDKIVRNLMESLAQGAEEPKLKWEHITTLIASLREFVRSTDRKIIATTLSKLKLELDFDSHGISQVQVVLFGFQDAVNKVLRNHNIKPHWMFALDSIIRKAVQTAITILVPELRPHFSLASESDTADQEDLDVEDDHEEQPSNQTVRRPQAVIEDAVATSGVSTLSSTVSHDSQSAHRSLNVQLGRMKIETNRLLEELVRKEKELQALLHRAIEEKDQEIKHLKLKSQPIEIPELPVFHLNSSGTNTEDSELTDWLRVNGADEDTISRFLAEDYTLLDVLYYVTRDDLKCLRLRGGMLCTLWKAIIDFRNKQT
In general, inhibition refers to the relative decrease from the control value, in per cent. As for `COc1cc(Nc2nc(C)cc(N)n2)cc(OC)c1OC`, the inhibition is -5.08%.

Turning to `O=C(NC1CC1)c1ccc(-c2ccc(C(=O)NCc3cccc(C(F)(F)F)c3)s2)cc1`, the inhibition is 4.99%.

`Fc1cnc(Nc2ccc(N3CCNCC3)cc2)cc1-n1cnc(Nc2ccccc2)n1`: the inhibition was 56.6% (active).

For the molecule `CC(C)n1cnc2c(Nc3ccc(N4CCOCC4)cc3)nc(NC3CCC(O)CC3)nc21` (centres undefined), the inhibition was 6.93%.

As to `FC(F)(F)c1cccc(CNc2nc(N3CCOCC3)nc3c2ncn3-c2ccsc2)c1`, the inhibition was 8.31%.

Turning to `Cc1noc(C)c1-c1cc(C(=O)NCc2cccc(C(F)(F)F)c2)ccn1`, the inhibition is 1.72%.

On to `CCNc1nc(C)cc(Nc2ccc(N3CCOCC3)cc2)n1`, for which the inhibition is 30.4%.

With `FC(F)(F)c1cccc(CNc2nc(N3CCN(c4ccccn4)CC3)nc3c2ncn3-c2ccsc2)c1`, the inhibition is 40.9% (active).

For `c1nc(NC2CC2)c2[nH]c(N3CCN(Cc4ccc5c(c4)OCO5)CC3)nc2n1`, the inhibition was -10.7%.

In the case of `c1ccc(OCCNc2cc(-c3ccccc3)ncn2)cc1`, the inhibition is -16.6%.

On to `CCNc1nc(Nc2cc(OC)c(OC)c(OC)c2)c2ncn(-c3ccsc3)c2n1`, for which the inhibition was 8.63%.

Turning to `COc1cc(NC(=O)c2cnc(-c3ccccc3)s2)cc(OC)c1OC`, the inhibition is 15%.

Turning to `COc1cc2nc(Nc3cccc(N(C)C)c3)nc(Nc3cc(OC)c(OC)c(OC)c3)c2cc1OC`, the inhibition was 36.7% (active).

Take `CC(=O)Nc1ccc(Nc2ccnc(N3CCC(N4CCOCC4)CC3)n2)cc1`: the inhibition was -0.1%.

For the molecule `Nc1nc(Nc2ccc(N3CCOCC3)cc2)cc(-c2ccc3[nH]ccc3c2)n1`, the inhibition was 41.8% (active).

`Nc1cccc(-c2cc(Nc3ccccc3)ncn2)c1`: the inhibition was 4.09%.

Regarding `FC(F)(F)c1ccc(Cn2cnc3c(NC4CCN(Cc5ccccc5)CC4)nc(Nc4nccc5ccccc45)nc32)cc1`, the inhibition is 7.54%.

In the case of `c1ccc(-n2cnc(-c3ccnc(Nc4ccc(N5CCOCC5)cc4)c3)n2)cc1`, the inhibition was 9.1%.

For the molecule `CN1CCN(c2ccc(-c3cc(Nc4ccc(N5CCOCC5)cc4)nc(N)n3)cc2)CC1`, the inhibition is 17.6%.

Turning to `Nc1nc(N2CCN(c3ccccn3)CC2)nc2c1ncn2-c1ccsc1`, the inhibition is 1.87%.

In the case of `c1ccc2[nH]c(CNc3ncnc4nc(N5CCC(N6CCOCC6)CC5)[nH]c34)nc2c1`, the inhibition was -21.4%.

With `c1ccc(OCCNc2cc(NCc3ccc4c(c3)OCO4)ncn2)cc1`, the inhibition was 11.6%.

As for `c1nc(Nc2ccc(N3CCOCC3)cc2)cc(N2CCOCC2)n1`, the inhibition was 3.52%.

On to `COc1nc(N)nc(-c2csc3ccccc23)n1`, for which the inhibition was 2.99%.
